High-throughput results as filed in PubChem.
Pf growth 96h – Primary qHTS for delayed death inhibitors of the malarial parasite plastid, 96 hour incubation; Potency, µM (highest dose often 28.7 µM), usual class: inhibitors; P. falciparum luciferase reporter growth, 96 h; 320,000 compounds, 6.9% hits
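Two-generation exposure (96 h) targets delayed-death phenotype. Reporter parasites carrying integrated firefly luciferase, in red cells at 2% hematocrit and 0.05% parasitemia final, kept at 37 C, 5% CO2; luminescence loss indicates inhibition.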
SARS PLP yeast – qHTS of Yeast-based Assay for SARS-CoV PLP; 330,000 compounds, 0.19% hits; S. cerevisiae expressing SARS-CoV PLpro, growth rescue; Potency, µM (top dose mostly 32.9 µM), usual class: activators; calls by dose curve; also: nearly all actives have a fitted effect of over 55% in size
Sm TGR inh – qHTS Assay for the Inhibitors of Schistosoma Mansoni Peroxiredoxins | Schistosoma mansoni thioredoxin glutathione reductase (TGR), Q962Y6 | purified TGR, DTNB reduction, TNB absorbance 405 nm | Potency, µM (top dose mostly 114 µM), actives largely listed as inhibitors | 360,000 compounds, 3% hits; also: nearly all actives have a fitted effect of over 60% in size
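First, TGR (20 nM dispensed) and NADPH were mixed with compound. Second, a 15 min room-temperature incubation followed. Third, further NADPH and then DTNB were added to start the reaction. Finally, TNB absorbance was monitored kinetically.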
Pf growth 48h – Primary qHTS for delayed death inhibitors of the malarial parasite plastid, 48 hour incubation | Potency, µM (series often up to 28.7 µM), usual class: inhibitors | 310,000 compounds, 5.9% hits | P. falciparum luciferase growth in erythrocytes, 48 h | AID 504832, 2011
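Parasite viability was followed by luminescence of a genomically integrated firefly luciferase. Cultures held 0.1% parasitemia at 2% hematocrit (final), incubated under 5% CO2 at 37 C.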
Large screens that a line does not name were inactive. An excerpt weighted towards active compounds, which were near 12% of everything screened. Unless noted, calls follow the shape of the dose curve; as a rule, active = well fitted curve in the direction sought with a large enough effect; inconclusive = small, poorly fitted or top-dose-only effect, or another doubt; inactive = no such curve, though single readings can be large; an effect the other way counts as inactive or inconclusive.

COC(=O)c1cc(=O)n(-c2ccccc2)c(=Nc2ccccc2)s1	Sm TGR inh 40µM, Pf growth 48h inconclusive
CC(=O)c1ccc(N(C(=O)Cc2c[nH]c3ccccc23)C(C(=O)NC2CCCCC2)c2cccs2)cc1 (centres undefined)	Pf growth 48h 3.7µM
N#C/C(=C\c1ccc(O)c(O)c1)C(=O)c1ccc(O)c(O)c1	Pf growth 48h inconclusive (no result: SARS PLP yeast)
O=C1NC(=O)C(CCc2ccncc2)(CCc2ccncc2)C(=O)N1CCc1ccccc1	Pf growth 96h 2.94µM, Pf growth 48h inconclusive
COc1ccc(Cl)cc1NS(=O)(=O)c1c(C)[nH]c(C)c1C(=O)N1CCCCC1	none
O=C(Nc1ccc2nc(-c3cccs3)c(-c3cccs3)nc2c1)NC1CC1	Pf growth 96h 9.3µM (no result: Pf growth 48h)
CCOc1ccccc1NC(C)C(=O)NC(=O)NC1CCCCC1 (centres undefined)	Pf growth 96h 13.1µM, Pf growth 48h inconclusive
Cc1ccccc1C(=O)c1cccn1CC(=O)NCCN1CCN(c2cccc(C)c2C)CC1	Pf growth 96h 5.86µM, Pf growth 48h inconclusive
O=C(CSc1nc2ccccc2c2nc3ccccc3n12)NCc1ccco1	Sm TGR inh 8.91µM, Pf growth 48h 9.28µM
Cn1c(C(=O)NCCc2ccccc2)cc2cc(S(=O)(=O)N3CCCCC3)ccc21	none (no result: Pf growth 96h, SARS PLP yeast, Pf growth 48h)
CCCCNc1nc2sc3c(c2c(=O)n1-c1cccc(Cl)c1)CCN(C)C3	Pf growth 96h 0.37µM, Pf growth 48h 1.9µM
Cc1ccccc1O	none (no result: Pf growth 96h, Sm TGR inh, Pf growth 48h)
CS(=O)(=O)c1ccc(Cl)c(NC(=O)c2cc(S(=O)(=O)N3CCOCC3)ccc2N2CCCC2)c1	Pf growth 96h 13.1µM, Pf growth 48h inconclusive
CN1CCN(c2nc(-c3ccccc3)nc(-c3ccccc3)c2C#N)CC1	Pf growth 96h inconclusive, Pf growth 48h inconclusive
Cc1ccc(C)c(N2CCN(C(=O)CN3C(=O)CSc4c3c(C)nn4-c3ccccc3)CC2)c1	none (no result: Pf growth 96h, SARS PLP yeast, Pf growth 48h)
O=C(/C=C/c1ccco1)NCC1(c2ccccc2)CCCC1	Sm TGR inh 7.94µM, Pf growth 48h inconclusive
Cc1oc2c(c(C)cc3oc(=O)c(CC(=O)NCCc4ccccc4F)c(C)c32)c1C	none (no result: Pf growth 96h, SARS PLP yeast, Pf growth 48h)
CCOC(=O)c1cccc(Nc2ncnc3ccc(C)cc23)c1	Pf growth 96h 9.28µM, Pf growth 48h 11.7µM
O=C(/C=C/c1ccco1)OCn1nnc2ccccc2c1=O	Sm TGR inh 22.4µM
CCOC(=O)C1=C(C)NC(C)=C(C(=O)OCC)C1/C=C/c1ccccc1	Pf growth 96h inconclusive, Pf growth 48h inconclusive
Cc1ccc(S(=O)(=O)c2nc(-c3ccc(F)cc3)oc2SCC(=O)NCC2CCCO2)cc1 (centres undefined)	SARS PLP yeast inconclusive
O=C(Nc1ccnn1C1CCN(C(=O)c2ccc(F)cc2)CC1)C1CCOC1 (centres undefined)	none
O=C(NCCN1CCN(c2cccc(Cl)c2)CC1)c1ccc(CSc2nc3ccncc3[nH]2)cc1	Pf growth 96h inconclusive, Pf growth 48h 1.7µM
CCCCc1ccc(C2C3=C(CC(C)(C)CC3=O)NC3=C2C(=O)c2ccccc23)cc1 (centres undefined)	Pf growth 96h inconclusive, Pf growth 48h 13µM
O=C(NC1CCCCC1)C(=O)N(Cc1cccnc1)C(C(=O)NCc1ccco1)c1ccccc1 (centres undefined)	Pf growth 96h 5.2µM
CC(=O)c1cccc(NS(=O)(=O)c2ccc(NC(=O)N3CCCCC3)cc2)c1	Pf growth 96h 10µM
CN(C)S(=O)(=O)c1ccc(C(=O)NCc2nnc(SCC(=O)c3ccccc3)o2)cc1	Pf growth 48h inconclusive
O=C(CN1C(=O)NC2(CCc3ccccc32)C1=O)c1c[nH]c2ccccc12 (centres undefined)	Pf growth 96h inconclusive, Pf growth 48h 8.3µM
COc1ccc(CCNC(=O)c2noc(C(C)C)c2[N+](=O)[O-])cc1OC	Sm TGR inh 35µM
FC(F)(F)c1ccc(Nc2nnnc3ccccc23)cc1	Pf growth 96h 1.5µM, Pf growth 48h 1.3µM
c1ccc(-c2c[n+]3c(n2-c2ccccc2)CCC3)cc1	Pf growth 96h inconclusive, Pf growth 48h 0.83µM
COc1ccc(/C=N/NS(=O)(=O)c2ccc(C)cc2)cc1	Pf growth 96h 3.29µM
O=C(CNc1ccccc1)N/N=C/c1cn(-c2ccccc2)nc1-c1ccccc1	Pf growth 96h inconclusive, Pf growth 48h 12µM
Fc1ccccc1-c1csc(=Nc2cccnc2)n1CC1CCCO1 (centres undefined)	Pf growth 96h 11.7µM, Pf growth 48h 8.28µM
N#Cc1ccccc1NC(=O)CSc1nnc(N)s1	none (no result: Pf growth 96h, SARS PLP yeast, Pf growth 48h)
CCc1cc(C(=O)NNC(=O)CCl)sc1C	Pf growth 96h 1.47µM, SARS PLP yeast inconclusive, Sm TGR inh inconclusive, Pf growth 48h 1.04µM
O=C(COc1cccc2cccnc12)NNC(=O)Nc1ccccc1	none
Cc1cc(C)cc(CC(Cc2nc3ccccc3[nH]2)c2nc3ccccc3[nH]2)c1 (centres undefined)	Pf growth 48h 2.3µM
COc1ccccc1OCC(=O)Nc1cc(C)ccc1NC(=O)c1ccco1	Pf growth 96h 10µM, Pf growth 48h inconclusive
COc1ccc(-c2cc3ccccc3oc2=O)cc1NC(=O)c1ccc(Br)o1	none
O=C(/C=C/c1ccc(O)c(O)c1)OC(Cc1ccc(O)c(O)c1)C(=O)O (centres undefined)	Sm TGR inh 35µM, Pf growth 48h inconclusive
O=C(Nc1cc(S(=O)(=O)N2CCOCC2)ccc1N1CCOCC1)c1ccccc1Cl	none (no result: Pf growth 96h, Sm TGR inh, Pf growth 48h)
c1cc(C(c2nnnn2C2CCCC2)N2CCOCC2)ccn1 (centres undefined)	Sm TGR inh 28µM
Cc1ccc(C(OCC(O)CNC(CO)C(O)c2ccc([N+](=O)[O-])cc2)c2ccccc2)cc1 (centres undefined)	Pf growth 96h inconclusive, Pf growth 48h inconclusive
S=c1nc(-c2ccccc2)n(CCCn2ccnc2)c2c1CCCC2	Pf growth 96h inconclusive, Sm TGR inh 45µM
O=C(N/N=C/c1cn(-c2ccccc2)nc1-c1ccc(F)cc1)c1ccc(Br)o1	Pf growth 96h inconclusive, Pf growth 48h 8.3µM
CC(=O)c1ccccc1-c1csc2ncnc(Sc3nnnn3C)c12	Pf growth 96h 4.1µM, Pf growth 48h 12µM
O=C(Cn1cc(S(=O)(=O)Cc2cccc([N+](=O)[O-])c2)c2ccccc21)N1CCOCC1	Pf growth 48h inconclusive
CCOc1ccccc1N1CCN(C(=O)c2cc3cc(OC)ccc3[nH]2)CC1	Pf growth 96h inconclusive, Pf growth 48h inconclusive
O=c1ccc(-c2ccc(S(=O)(=O)Nc3ccccc3Cl)o2)n[nH]1	Sm TGR inh 39.8µM, Pf growth 48h inconclusive
O=S(=O)(c1ccccc1C(F)(F)F)N1CCN(S(=O)(=O)c2ccccc2C(F)(F)F)CC1	none (no result: Pf growth 48h)
